# In the library only some 2.4% were active in any assay of this set; here they are far more common.
# D2 ag-1: agonists of human D2 dopamine receptor (beta-arrestin) | P14416 | DiscoveRx PathHunter D2 beta-arrestin, luminescence, 90 min; 100% = 57 uM dopamine signal | activation, % (test concentration not listed) | 0.084% of 360,000 active | AID 624465; in the data active = activation above about 40%; inconclusive = between about 15% and that limit
# Target sequence (P14416 whole entry, looked up): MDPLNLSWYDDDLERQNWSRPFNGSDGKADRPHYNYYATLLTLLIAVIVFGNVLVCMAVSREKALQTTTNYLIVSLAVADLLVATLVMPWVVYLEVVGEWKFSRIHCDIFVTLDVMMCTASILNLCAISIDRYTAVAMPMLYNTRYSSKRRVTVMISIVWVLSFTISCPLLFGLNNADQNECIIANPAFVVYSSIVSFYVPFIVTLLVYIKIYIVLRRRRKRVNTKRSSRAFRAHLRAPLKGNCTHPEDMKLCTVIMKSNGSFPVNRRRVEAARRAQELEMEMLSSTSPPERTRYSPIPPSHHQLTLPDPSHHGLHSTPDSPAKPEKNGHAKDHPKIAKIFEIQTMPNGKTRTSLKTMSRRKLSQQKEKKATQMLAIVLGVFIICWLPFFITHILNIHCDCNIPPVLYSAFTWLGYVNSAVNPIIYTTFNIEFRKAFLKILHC
#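 DiscoveRx PathHunter D2 beta-arrestin cells (2,100/well) attached overnight, then compound-stimulated 90 min at 37 C in HBSS/10 mM HEPES/0.1% Tween-20 buffer; beta-galactosidase complementation read by luminescence after 1 h at ambient temperature. Dopamine 57 uM final (EC100) as control.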
# D2 ag-2: activates the human D2 dopamine receptor; activation, % at 2 µM; HEK293 T-REx D2 cells, calcium flux agonist mode; P14416; 0.53% of 340,000 active;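 active = activation over 3 SD above normal in the single-dose calcium agonist read, cut at about 30% in these data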; also: 0% is about no effect
#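 Tetracycline-induced HEK293 T-REx cells with force-coupled D2 receptor, plated overnight at 30 C, loaded with no-wash calcium dye. After a 10 s baseline, compound was pin-added and calcium flux read kinetically for 180 s; calcium rises flagged agonists.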
# D2 PAM-1: potentiates the human D2 dopamine receptor allosterically. DiscoveRx D2 beta-arrestin cells, luminescence, 90 min; 100% = 57 uM dopamine signal. potentiation, % (no concentration beside the values). P14416. AID 624464. 0.23% of 360,000 active; in the data active = potentiation above about 50%; inconclusive = mostly about 30% to 49%
#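 PathHunter beta-arrestin assay in DiscoveRx D2 cells. Compounds were added with an EC20 of dopamine (50 nM final) for 90 min at 37 deg C. Luminescence was read 1 h after detection reagent, with 57 uM dopamine as the EC100 control.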
# D2 PAM-2: positive allosteric modulators of human D2 dopamine receptor; AID 485347; P14416; potentiation, % at 10 µM; 0.34% of 340,000 active; HEK293 T-REx D2, calcium flux, EC20 dopamine potentiation;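 active = potentiation over 3 SD above the plate norm, cut at about 30% in these data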; also: 0% is about no effect
#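 Potentiation of an EC20 dopamine calcium response measured kinetically over 180 s, after a preceding 180 s compound-only read flagging agonists. Cells: inducible Hek293 Trex D2 line, 4000/well, cultured overnight at 30 C before dye loading.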
# D2 antagonist: D2 dopamine receptor (human) antagonism; P14416; 2% of 340,000 active; inhibition, % at 10 µM; AID 485344; HEK293 TREx D2 cells, calcium flux, dopamine EC80; in the data active = inhibition above about 30%; inactive = below that, where a call was filed; also: 0% is about no effect
#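 Antagonism is scored as inhibition of an EC80 dopamine-evoked calcium signal in a force-coupled, tetracycline-inducible HEK293 T-REx D2 line, with compound present 180 s before agonist.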
# The depositor's hits bear a star; u = inconclusive; x = no result shown.
SMILES,D2 ag-1,D2 ag-2,D2 PAM-1,D2 PAM-2,D2 antagonist
COc1cccc(CNC(=O)c2ccc(Cl)c(S(=O)(=O)N3CCOCC3)c2)c1,-3.9,0.5,-6.4,-14.3,-25.6
CCOC(=O)c1cnn(Cc2cccc(Cl)c2)c1C,-2.4,-2.2,-11.3,2.9,55.8*
O=C(CN(C(=O)c1csnn1)c1cccc(F)c1)NCc1ccc2c(c1)OCO2,-1.4,-0.3,-4.2,-18.2,42.3*
Cc1noc(C)c1S(=O)(=O)N1CCN(c2ccccc2)CC1,-7.2,0.8,-6.8,-0.2,38.4*
N#CCCSc1ncnc2c1oc1ccccc12,-1.7,0.4,-16.4,5.2,36.2*
Cc1cc(C)nc(Nc2n[nH]c(Cc3ccccc3)n2)n1,x,44.8*,x,-2.4,0.1
O=C(COC(=O)c1cc(-c2ccccc2)nc2ccccc12)c1ccc(Br)cc1,x,x,x,-1.4,x
Cc1cccc(C(=O)Nc2ccc(C(=O)OCc3cc(=O)n4nc(CC(C)C)sc4n3)cc2)c1,x,1.0,x,2.0,x
O=C(CNC(=O)c1ccco1)NCC(=O)OCc1c(F)cccc1Cl,1.6,0.9,3.6,13.2,-1.5
O=C(CCn1c(=O)oc2ccccc21)Nc1cccc(Cl)c1,-3.2,-1.3,-9.3,-0.2,9.0
CCOc1ccccc1N(CC)C(=O)Cn1ncc2c1-c1ccccc1OC2,x,x,x,-9.9,x
COc1ccc(C(=O)N2CCN(CCNC(=O)C(=O)Nc3ccc(F)cc3)CC2)cc1OC,1.1,0.6,-3.8,-4.2,19.8
Cc1cccc2cc(CN(CC3CCCO3)C(=O)NC3CCCCC3)c(=O)[nH]c12 (stereo not drawn),-1.6,0.7,-10.2,-8.7,-3.6
O/N=C1\CCCCc2ccccc21,0.4,-0.7,-5.5,-1.8,33.0*
c1ccc(N2CCN(Cc3nc4ccccc4[nH]3)CC2)nc1,5.1,14.9,-3.3,-21.3,-9.8
CCOC(=O)C1=C(Cn2cnc3ccccc32)NC(=O)NC1c1cc(C)ccc1C (stereo not drawn),u,0.8,u,9.6,-9.8
COc1cc(NC(=O)CC(C)n2nc(C)cc2C)cc(OC)c1 (stereo not drawn),x,0.4,x,11.6,x
C=C(C)c1cccc(C(C)(C)NC(=O)NCc2ccncc2)c1,2.2,1.6,-5.1,7.2,34.5*
Cc1ccc(-c2ccc(CCC(=O)O)n2NC(N)=S)cc1,0.2,2.4,-20.3,3.8,-8.1
CC(=O)c1sc2nsc(SCCN3CCOCC3)c2c1N,-3.2,-0.1,-2.8,-3.3,6.1
COc1ccc(Nc2ccc3c(c2)=NC2(CCCCC2)[N+]=3[O-])cc1,-2.7,-0.1,-14.0,-7.3,3.8
O=[N+]([O-])c1ccccc1NCCNS(=O)(=O)c1ccc(Cl)cc1,-3.6,2.0,-15.4,-2.3,33.8*
COC(=O)c1ccc(NC(=O)c2cccc(NC(=O)c3ccccc3)c2)cc1,-3.4,0.3,-23.4,2.0,3.0
Cc1ccc(S(=O)(=O)N2CCC(C(=O)NCCc3ccccn3)CC2)cc1,-2.7,3.0,-20.2,-3.2,42.6*
COCCCNC(=S)NNC(=O)c1csc(C)n1,-4.4,1.2,-14.3,6.2,-4.1
SMILES,D2 ag-1,D2 ag-2,D2 PAM-1,D2 PAM-2,D2 antagonist
O=C(/C=C/c1cccc(F)c1)NC1CCN(Cc2ccccc2)CC1,-2.7,-1.4,-18.1,-25.1,56.4*
O=c1c2nnn(-c3cccc(F)c3)c2ncn1Cc1ccccn1,1.0,-0.1,1.6,-19.4,33.9*
COc1ccc(C)cc1NC(=O)CNC(c1ccccc1)c1ccccc1,-3.1,1.0,-10.6,4.9,37.2*
C[C@H](CS)C(=O)N1CCC[C@H]1C(=O)O,2.3,0.6,-6.4,12.9,30.0*
CCN1CCN(c2ccc(S(=O)(=O)N3CCOCC3)cc2NC(=O)CCOc2ccccc2)CC1,-3.7,0.5,-27.1,-17.9,31.8*
COc1cc(OC)c(C(=O)Oc2ccc3c(c2)OCO3)cc1OC,1.1,0.0,-5.6,13.2,30.2*
COc1cccc(CNc2ccc([N+](=O)[O-])cc2C)c1,-4.1,-1.1,-27.7,0.2,-6.9
Cn1nnnc1SCCCNCc1ccccc1OCc1ccc(Cl)cc1,x,x,x,-17.8,x
COc1ccc(Cl)cc1NC(=O)CNC(c1ccccc1)c1ccccc1,-2.2,1.1,-5.3,-2.4,-6.1
COc1ccc(CC(=O)Nc2ccccc2C(=O)N2CCOCC2)cc1,0.0,0.5,-7.3,-7.3,43.5*
Cc1ccc(C(=O)NC(=S)NNC(=O)c2ccc([N+](=O)[O-])cc2)cc1,-2.3,1.5,-1.5,0.2,33.2*
N#Cc1c2c(c(NCc3ccco3)n3c1nc1ccccc13)CCC2,-1.9,-0.4,-1.8,4.2,0.1
COc1cc(C(=O)O)nc2ccc([N+](=O)[O-])cc12,3.6,2.1,-1.4,1.7,38.4*
CC(=O)N1CCN(C(=O)c2cccc(S(=O)(=O)Nc3c(C)n(C)n(-c4ccccc4)c3=O)c2)CC1,0.9,0.1,-14.0,-5.2,51.1*
Cc1ccc(NC(=O)NCCc2c(C)nn(C)c2C)cc1Cl,x,1.1,x,-6.2,x
COc1ccc(NC(=O)Cn2cnc3ccc(S(=O)(=O)N4CCC(C)CC4)cc3c2=O)cc1Cl,x,x,x,24.7,x
COc1cc(OC)c2ccc(=O)oc2c1C(CCN1CCCC(C)C1)c1ccc2c(c1)OCO2 (stereo not drawn),-1.8,-1.0,-22.5,-18.0,83.5*
CCOc1ccccc1OCCNC1CCCC1,-2.7,0.7,-17.3,-50.6,61.8*
Cc1oc(-c2cccc(Br)c2)nc1CN1CCC(C(=O)NCc2ccccc2)CC1,x,0.3,x,-2.7,x
N/C(Cc1ccc([N+](=O)[O-])cc1)=N\OC(=O)c1ccc(Br)cc1,u,-1.5,170.8*,-10.0,11.9
O=C(O)CCCNC(=O)/C=C/c1ccco1,-6.2,-0.3,-0.8,14.6,0.0
O=C(NC1CCCC1)c1ccccc1-c1ccccc1,-3.6,0.2,-7.5,-1.5,-15.3
Cc1ccc2cc(CN(C)C(=O)c3cccc(Cl)c3)c(=O)[nH]c2c1,x,-0.8,x,-23.3,x
Cn1c2ccccc2c2c(C(=O)N3CCN(c4ccccn4)CC3)cn(C3CCCC3)c(=O)c21,-0.4,-0.7,-22.4,28.9,31.1*
Cc1ccc(COC(=O)c2cccc(S(=O)(=O)N3CCCCCC3)c2)cc1,0.4,0.8,-13.6,12.3,42.9*
CC(C)CSc1nnc2c3ccccc3n(C)c2n1,-8.7,x,-10.5,1.9,x
O=C(O)CCCC(=O)Nc1cccc([N+](=O)[O-])c1,-0.8,-1.1,-6.8,37.9*,-14.1
COc1cccc(OC)c1OCCCNC1CCCC1,-4.3,0.0,-2.5,-29.7,47.7*
Fc1ccc(Nc2nc(SCc3cccc(F)c3)nc3ccccc23)cc1,x,0.9,x,3.0,x

# High-throughput results as filed in PubChem.
